Screening results: PubChem, National Center for Advancing Translational Sciences (NCATS)
HP1b chromo inh – blocks HP1-beta chromodomain binding to methylated histone tails; Potency, µM (titrated, usually from 114 µM), without a hit: at the highest dose activity change, negative = inhibition, usual class: inhibitors; AlphaScreen HP1-beta / biotin-H3K9me3 peptide binding; P83916; 390,000 tested, 0.56% active; also: nearly all actives have a fitted effect of over 70% in size
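HP1-beta protein (50 nM final) preincubated 30 min at room temperature with biotinylated H3(1-18)K9me3 peptide (50 nM) in PBS pH 7.4, 0.01% Tween-20, then compound added for 30 min. AlphaScreen streptavidin donor/nickel chelate acceptor beads (10 ug/mL final), 30 min dark, luminescence read.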
G9a block – blocks human histone lysine methyltransferase G9a; Q96KQ7; Potency, µM (doses to about 102 µM), inactives show at the highest dose activity, negative = inhibition, hits mostly inhibitors; 350,000 tested, 8.8% active; AID 504332; G9a H3K9 monomethylation, AlphaScreen, 2 h; also: % is scaled to controls: 0 for no effect and ±100 for the full control effect; nearly all actives have a fitted effect of over 75% in size
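G9a (20 nM) was preincubated 15 min with compound, then reacted 2 h at room temperature with 500 nM biotin-H3K9 peptide and 20 µM SAM. Monomethyl-H3K9 detected by AlphaScreen using anti-H3K9me1 antibody.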
PLK1 PBD inh – blocks phosphopeptide binding to human PLK1 polo-box domain; Plk1 PBD binding of FITC phosphopeptide, fluorescence polarization; AID 720504; P53350; Potency, µM, without a hit: max response, negative = inhibition, usual class: inhibitors; 360,000 tested, 2.8% active; also: series mostly up to about 57 µM; % is scaled to controls: 0 for no effect and ±100 for the full control effect; nearly all actives have a fitted effect of over 65% in size
12-LOX inh – inhibitors of human 12S-lipoxygenase ALOX12 | P18054 | purified 12hLO, xylenol orange hydroperoxide absorbance | Potency, µM (titrated, usually from 108 µM), for inactives: top-dose activity change, negative = inhibition, hits mostly inhibitors | 580,000 tested, 1.1% active | AID 1671190; also: % is scaled to controls: 0 for no effect and ±100 for the full control effect
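Purified human 12hLO at 150 nM in 25 mM Hepes, 0.01% Triton X-100, pH 7.0, preincubated 15 min at room temperature with compound. Reaction started with 40 uM arachidonic acid, 30 min at room temperature. Hydroperoxide measured by Fe-xylenol orange, 573/405 nm absorbance ratio.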
BAZ2B inh – blocks human BAZ2B; Q9UIF8; AlphaScreen BAZ2B-H3K14Ac peptide displacement; Potency, µM (series often up to 114 µM), without a hit: at the highest dose activity change, negative = inhibition, actives largely listed as inhibitors; 360,000 tested, 4.4% active; also: % is scaled to controls: 0 for no effect and ±100 for the full control effect; nearly all actives have a fitted effect of over 60% in size
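BAZ2B (50 nM) with biotin-H3(5-23)K14Ac peptide (50 nM) in PBS pH 7.4, 0.01% Tween-20, preformed 30 min, then compound 30 min at room temperature; top concentration 110uM. AlphaScreen streptavidin donor/nickel chelate acceptor beads (10 ug/mL final), 20 min dark, signal read.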
JMJD2A Tudor inh – blocks the human JMJD2A Tudor domain | O75164 | AlphaScreen JMJD2A-Tudor / H3K4me3 peptide binding | Potency, µM (top dose mostly 114 µM), inactives show at the highest dose activity change, negative = inhibition, usual class: inhibitors | 390,000 tested, 4.4% active; also: % is scaled to controls: 0 for no effect and ±100 for the full control effect; nearly all actives have a fitted effect of over 50% in size
An asterisk follows results filed as active; ? = inconclusive; . = no result given; [ ] = remark or other dose. Compounds with a hit are over-represented: about 9% of the library has one in this group of screens. Calls follow the shape of the dose curve; as a rule, active = well fitted curve in the direction sought with a large enough effect; inconclusive = small, poorly fitted or top-dose-only effect, or another doubt; inactive = no such curve, though single readings can be large; an effect the other way counts as inactive or inconclusive. Potency is read from the fitted curve at half-maximal effect.

SMILES | HP1b chromo inh | G9a block | PLK1 PBD inh | 12-LOX inh | BAZ2B inh | JMJD2A Tudor inh
CC(=O)c1c(C)[nH]c(C(=O)NNC(=O)COc2cc(C)cc(C)c2)c1C | 17% | 50µM* | -1% | 16% | -26% | -14%
S=C(NCCCCCCNC(=S)Nc1cccc(Cl)c1)Nc1cccc(Cl)c1 | . | . | . | 16µM* | . | .
C=CCNc1ncnc2c1cnn2-c1cccc(C)c1 | 13% | 14%[59 µM] | -25% | -25%[57.4 µM] | -5% | -16%
COC(=O)NC(=S)Nc1ccc(Oc2ccc(Cl)cc2)c(Cl)c1 | 18% | 7% | -10% | ? | 4% | -22%
O=C(COC(=O)Cc1ccc(Cl)cc1)NCc1ccco1 | ? | . | -23% | ? | . | 56µM*
COc1ccc(NC(=O)c2c(NCc3ccc(C)o3)sc3c2CCC(C)C3)c(OC)c1 (stereo not given) | -17% | 16µM* | . | ? | -38% | 28µM*
CCn1c2ccccc2c2cc(/C=N/n3cn[nH]c3=S)ccc21 | -33% | 0%[0.501 µM] | -18% | ? | ? | 18µM*
N#CCCn1cc(C(=O)CN2C(=O)NC3(CCCC3)C2=O)c2ccccc21 | . | . | . | -72% | . | .
COc1cccc(/C(O)=C2\C(=O)C(=O)N(c3ccccn3)C2c2cccc(OC)c2OC)c1 (stereo not given) | 22% | 6%[12.7 µM] | -13% | ? | -34% | -24%
O=C(CSc1n[nH]c(-c2ccccc2Cl)n1)NCCCc1ccccc1 | 27%[57 µM] | -3%[59 µM] | . | -12% | -1% | -5%
Cc1ccc(-c2csc(/C=C/c3ccc(C#N)cc3)n2)cc1 | . | . | . | -2% | . | .
Cn1nnnc1SCCNC(=O)C1CCC(=O)N(CCc2cccc(F)c2)C1 (stereo not given) | 29% | 0.16µM* | -10% | 1% | 4% | 11%
COc1ccc(/C=C/C(=O)OCC(=O)Nc2ccc(S(N)(=O)=O)cc2)cc1OC | 14% | 6% | -8% | 0% | -14% | -13%
O=C(CN1CCCc2nc(-c3ccncc3)ncc2C1=O)N1CCc2ccccc2C1 | . | . | . | 51% | . | .
CCCN1CCC(=O)N(CCO)CC1 | 27% | 45µM* | -8% | -2% | -11%[57.1 µM] | -19%
COCc1nnc(NC(=O)c2cccc(Cl)c2)s1 | . | . | . | -18% | . | .
CC(C)C[C@@H](CNCC(=O)[C@H](Cc1ccccc1)NC(=O)c1[nH]cnc1C(=O)N[C@@H](C)CN)NC(=O)c1nc[nH]c1C(=O)N[C@@H](CC(=O)O)C(=O)O | 55% | . | -8% | 17% | . | ?
CCN(Cc1ccccc1)c1ccc(/C=C(\C#N)c2ccccn2)cc1 | 188% | 50µM* | -6% | ? | 8% | 114%
CCN(CC)S(=O)(=O)c1ccc(C(=O)NCc2ccc3c(c2)OCO3)cc1 | -6% | -7% | 21µM* | -2% | -11% | -29%
CCc1ccc(CNC(=O)c2ccc3c(c2)c(C)c(C)n3Cc2ccccc2)cc1 | 22% | -24%[59 µM] | . | -18% | ? | ?
CC1CCCCC1NC(=O)c1ccc(S(=O)(=O)NNC(=O)c2ccncc2)cc1 (stereo not given) | 27% | . | ? | -7% | 89µM* | 3.5µM*
O=C(NCC1CCN(c2cc(-c3ccccc3)[nH]n2)CC1)c1ccc(=O)[nH]c1 | . | . | . | 10% | . | .
CNc1nc(-c2ccc3c(c2)CCN3C(=O)c2ccccc2C)cs1 | ? | 22µM* | ? | ? | 50µM* | ?
Cc1cc(C(=O)N/N=C/c2cc(Cl)cc([N+](=O)[O-])c2O)n[nH]1 | 27% | . | -4% | -21% | 50µM* | ?
Cn1cccc1/C=N/N1CCN(Cc2ccccc2)CC1 | ? | 25µM* | -4% | ? | 50µM* | ?
